{"source": "PubChem BioAssay (EPA / NIEHS)", "note": "Activity calls are given as the source filed them. How the source made its calls: active means hit-call score of the fitted dose curve at least 0.9, where 1 is the maximum; inactive means score below 0.9."}
{"test": "APR_HepG2_P-H2AX_72hr: Apredica 72-hour HepG2 Assay for H2AX Phosphorylation (AID 2282916)", "details": "imaging, actives raise or lower the signal", "method": "APR_HepG2_72hr is a cell-based, multiplexed-readout assay that uses HepG2, a human liver cell line, with measurements taken at 72 hours after chemical dosing in a 384-well plate.APR_HepG2_P-H2AX_72hr is one of 10 assay component(s) measured or calculated from the APR_HepG2_72hr assay. It is designed to make measurements of dna content, a form of viability reporter, as detected with fluorescence intensity signals by HCS Fluorescent Imaging technology.Data from the assay component APR_HepG2_P-H2AX_72hr was analyzed into 1 assay endpoint. This assay endpoint, APR_HepG2_P-H2AX_72hr, was analyzed with bidirectional fitting relative to DMSO as the negative control and baseline of activity. Using a type of viability reporter, measures of protein for gain or loss-of-signal activity can be used to understand the signaling at the pathway-level as they relate to the gene . Furthermore, this assay endpoint can be referred to as a primary readout, because this assay has produced multiple assay endpoints where this one serves a signaling function. To generalize the intended target to other relatable targets, this assay endpoint is annotated to the dna binding intended target family, where the subfamily is cellular response to DNA damage stimulus.\nCells were treated with dimethyl sulfoxide (DMSO) as a solvent control at a final concentration of 0.5% v/v or with compounds in DMSO with a resulting final DMSO concentration of 0.5% v/v. Compound treatment was done at concentrations of 0.39, 0.78, 1.56, 3.12, 6.24, 12.5, 25, 50, 100, and 200 uM in duplicate on each plate. Cells were treated with compounds for 1, 24, or 72 hr. Carbonyl […] m-chloro-phenylhydrazone (CCCP) and taxol were used as positive controls for mitochondrial function and cytoskeletal stability, respectively; DMSO served as the negative control for this experiment. Cells were fixed by the direct addition of 50 uL formaldehyde in Hank's Balanced Salt Solution (HBSS) to a final concentration of 3.7%. After incubation in the fixation medium for 30 min at room temperature (293-298 K), cells were rinsed twice with HBSS and treated with cell permeabilization buffer (16 uL of 0.5% Triton X-100) for 10 min at room temperature (293-298 K) before labeling. For mitochondrial membrane potential and mitochondrial measurements, pre-fixed cells were incubated with 50 uL of MitoTracker Red CMXRos (Invitrogen) at a concentration of 250 nM for 30 min before fixation. In the remaining cases, post-fixed cells were labeled by incubation with a multiplexed mixture of primary antibodies in HBSS for 60 min at room temperature (293-298 K) to detect immunoreactivity of c-Jun (1:500), phospho-histone H3 (1:100), phospho-histone H2A.x (1:200), p53 (1:400), alpha-tubulin (1:200) and Hoechst 33342 (2 ug/mL). Cells were labeled for multiplexed imaging on two separate plates: a) Hoechst 33342, MitoTracker Red, phospho-histone H3, and alpha-tubulin, and b) Hoechst 33342, phospho-histone H2A.x, and c-Jun. A final rinse with HBSS (50 uL) was performed before analysis. The primary and secondary antibodies for the proteins were phospho-histone H3 (rabbit anti-phospho-histone H3 and FITC-donkey anti-rabbit IgG), phospho-histone H2A.x (mouse anti-phospho-histone H2A.x and FITC-donkey anti-mouse IgG), c-Jun (rabbit anti-phospho-c-Jun and Cy3-donkey anti-rabbit IgG), p53 (sheep anti-p53 and Cy5-donkey anti-sheep IgG), alpha-tubulin (mouse anti-alpha-tubulin and Cy5-donkey anti-mouse IgG). These antibodies are available as the CellCiphr HepG2 assay kit (Millipore).Digital images of each well were captured using a Cellomics ArrayScan VTI (Thermo Scientific Cellomics) (0.8 NA objective, 0.63x optical coupler, and XF-93 filter set) at 20x magnification. The images were acquired using the autofocus feature of the ArrayScan instrument, which entails the following steps. First, the camera focuses on channel 1 (Hoechst 33342), where nuclei are identified. Second, a Z offset of 1 um is used for capturing mitochondria (MitoTracker Red). […]"}
{"smiles": "CCCCCCC(CCCCCCCCCCC(=O)OCC(COC(C)=O)OC(C)=O)OC(C)=O", "note": "(stereo not given)", "outcome": "inactive"}
{"smiles": "CC(C)c1cccc(C(C)C)c1", "outcome": "inactive"}
{"smiles": "CCCCCCCCCC[N+](C)(C)[O-]", "outcome": "inactive"}
{"smiles": "Nc1nc(Cl)nc2c1ncn2[C@H]1C[C@H](O)[C@@H](CO)O1", "AC50": "0.0288 µM (active)"}
{"smiles": "Cc1occc(=O)c1O", "outcome": "inactive"}
{"smiles": "CCCCC(CC)COP(=O)(OCC(CC)CCCC)OCC(CC)CCCC", "note": "(stereo not given)", "AC50": "46.1 µM (active)"}
{"smiles": "C=CCCCCCCCCCCCC", "AC50": "98.6 µM (active)"}
{"smiles": "NC(=Nc1ccccc1)Nc1ccccc1", "AC50": "22.4 µM (active)"}
{"smiles": "O=C(NS(=O)(=O)/C=C/c1cccs1)c1ccc(F)cc1Br", "outcome": "inactive"}
{"smiles": "NC=O", "outcome": "inactive"}
{"smiles": "NC1CCCCC1", "outcome": "inactive"}
{"smiles": "O=C1CCCCC1", "outcome": "inactive"}
{"smiles": "C/C=C/c1ccc(OC)cc1", "outcome": "inactive"}
{"smiles": "COc1ccc(OC(F)(F)F)cc1CN[C@H]1CCCN[C@H]1c1ccccc1", "AC50": "28.3 µM (active)"}
{"smiles": "CCCCCCCCCCCCCCCCO", "outcome": "inactive"}
{"smiles": "CC(=O)O", "AC50": "92 µM (active)"}
{"smiles": "CCCCC(CC)COC(=O)CCCCCCCC(=O)OCC(CC)CCCC", "note": "(stereo not given)", "outcome": "inactive"}
{"smiles": "Oc1ccc(O)cc1", "outcome": "inactive"}
{"smiles": "CCCCCCC(C=O)=Cc1ccccc1", "outcome": "inactive"}
{"smiles": "CC(N)=O", "outcome": "inactive"}
{"smiles": "S=c1[nH]c2ccccc2s1", "outcome": "inactive"}
{"smiles": "CCN(CC)CCOc1ccc(C(=C(Cl)c2ccccc2)c2ccccc2)cc1", "AC50": "5.35 µM (active)"}
{"smiles": "CCc1nc(N)nc(N)c1-c1ccc(Cl)cc1", "AC50": "67.6 µM (active)"}
{"smiles": "Cc1c(C)c2c(c(C)c1O)CCC(C)(COc1ccc(CC3SC(=O)NC3=O)cc1)O2", "note": "(stereo not given)", "AC50": "89.5 µM (active)"}
{"smiles": "CCOCCOCCO", "outcome": "inactive"}
{"smiles": "C=CCc1ccc(OC)c(OC)c1", "outcome": "inactive"}
{"smiles": "CC(C)c1cccc(C(C)C)c1NC(=O)NS(=O)(=O)c1cc(C(C)(C)O)co1", "outcome": "inactive"}
{"smiles": "CC(C)OC(=O)C(C)(C)Oc1ccc(C(=O)c2ccc(Cl)cc2)cc1", "outcome": "inactive"}
{"smiles": "CC(=O)O[C@]1(C(C)=O)CC[C@H]2[C@@H]3C=C(Cl)C4=CC(=O)[C@@H]5C[C@@H]5[C@]4(C)[C@H]3CC[C@@]21C", "outcome": "inactive"}
{"smiles": "Cc1cc(SC2=C(O)C[C@@](CCc3ccc(N)cc3)(C(C)C)OC2=O)c(C(C)(C)C)cc1CO", "outcome": "inactive"}
{"smiles": "O=C1OC(c2ccc(O)cc2)(c2ccc(O)cc2)c2ccccc21", "AC50": "31 µM (active)"}
{"smiles": "O=C(O)c1cccnc1", "outcome": "inactive"}
{"smiles": "COC(=O)CCC(=O)OC", "outcome": "inactive"}
{"smiles": "CS(=O)(=O)c1ccc([C@@H](C[C@H]2CCC(=O)C2)C(=O)Nc2cnccn2)cc1Cl", "outcome": "inactive"}
{"smiles": "CC(C)(O)c1ccc(CNC(=O)c2cccnc2Oc2ccc(F)cc2)cc1", "outcome": "inactive"}
{"smiles": "Cc1ccc(-c2cc(C(F)(F)F)nn2-c2ccc(S(N)(=O)=O)cc2)cc1", "AC50": "100 µM (active)"}
{"smiles": "C#CC(O)C(CC)CCCC", "note": "(stereo not given)", "outcome": "inactive"}
{"smiles": "CCCCOC(=O)CCCCC(=O)OCCCC", "outcome": "inactive"}
{"smiles": "O=C1NC(=O)C(c2ccccc2)(c2ccccc2)N1", "outcome": "inactive"}
{"smiles": "CCCC[C@H]1CN(CC2CCOCC2)C(=O)OC12CCN(C1(C)CCN(C(=O)c3c(C)ncnc3C)CC1)CC2", "outcome": "inactive"}
